Values joined by “and” are separate entries in the source; they are usually repeats but may differ in a detail not shown here. Equal entries are not always repeated. Results filed as inconclusive are left out. Entries that show only a call come without a potency. Active and inactive are the calls of the source. Unless noted, the call rests on the fitted dose curve; in most records, active means well fitted curve in the direction sought with a large enough effect; inconclusive means small, poorly fitted or top-dose-only effect, or another doubt; inactive means no such curve, though single readings can be large; an effect the other way counts as inactive or inconclusive.
Key:
[1] = biological target: alpha-glucosidase (Oryza sativa, rice) (UniProt Q653V4); test: Counterscreen for Glucocerebrosidase Inhibitors: qHTS Assay for Rice alpha-Glucosidase at pH 5.0 (AID 997)
Method in brief: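 Rice alpha-glucosidase (4 nM final) with 400 uM 4-methylumbelliferyl-alpha-D-glucopyranoside in citrate buffer pH 5.0, 20 min at room temperature, stopped at pH 10; fluorescence 365/440 nm, compounds 0.7 nM–77 uM, AC50 from Hill fits.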

[2] = Validation of Assay for Modulators of Lamin A Splicing (AID 1459; active means well fitted curve in the direction sought with a large enough effect in the signal ratio; the % refers to the signal ratio;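 further: cells exposed to compound for two days before reading; ratio rise marks activators and ratio drop marks inhibitors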)
Method in brief: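 S3 HeLa stably expressing lamin A-EGFP splicing minigene and DsRed2, 600 cells/well in Opti-MEM with 2% FBS, treated 48 h at 37C; laser-scanning cytometry gives GFP/RFP total intensity ratio; ancitabine positive control, 0.5% DMSO vehicle.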

[3] = qHTS Assay for Lipid Storage Modulators (AID 1519; calls by dose curve); conditions: Drosophila S3 cells, BODIPY lipid droplet/cell ratio, laser cytometry, cells loaded with oleic acid
Method in brief: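 Cells seeded at 5,000 per well were treated with compounds over a concentration series and loaded with oleic acid (400 uM, as added). Lipid droplet fluorescence (488 nm excitation, 500-530 nm channel) was read by laser-scanning cytometry and normalized to 20 uM Triacsin C.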

[4] = biological target: DNA repair nuclease/redox regulator APEX1 (Homo sapiens) (UniProt P27695); test: qHTS Validation Assay for Inhibitors of the Human Apurinic/apyrimidinic Endonuclease 1 (APE1) (AID 1705;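 further: TAMRA fluorescence gain over two minutes as APE1 cuts a quenched THF abasic duplex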)
DNA repair nuclease/redox regulator APEX1 (Homo sapiens), sequence (P27695 whole entry, looked up): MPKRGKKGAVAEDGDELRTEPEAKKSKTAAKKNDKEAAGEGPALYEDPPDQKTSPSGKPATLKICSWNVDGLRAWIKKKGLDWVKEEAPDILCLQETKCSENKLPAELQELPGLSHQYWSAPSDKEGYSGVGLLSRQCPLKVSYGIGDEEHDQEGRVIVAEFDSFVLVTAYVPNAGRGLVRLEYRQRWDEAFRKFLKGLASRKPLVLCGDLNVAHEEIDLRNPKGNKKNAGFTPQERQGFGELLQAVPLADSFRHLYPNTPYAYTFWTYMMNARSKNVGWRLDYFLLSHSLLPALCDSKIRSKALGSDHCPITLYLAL
Method in brief: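 Fluorogenic double-stranded THF abasic-site substrate (5'-TAMRA/3'-BHQ-2), 50 nM final. Enzyme preincubated with compound 15 min at room temperature, then substrate added. Kinetic fluorescence (ex 525/em 598 nm) read three times at 60 s intervals; activity taken as third-minus-first read difference.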

[5] = Counterscreen for APE1 Inhibitors: Fluorescent Dye Displacement Validation Assay (AID 1707)
Method in brief: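 Compounds are scored by their ability to displace Thiazole Orange (250 nM) from a 50 nM TAMRA-tagged duplex bearing a tetrahydrofuran abasic site. Buffer is 50 mM Tris-HCl pH7.5, 50mM NaCl, 2 mM MgCl2, 0.01% Tween-20.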

[6] = biological target: Endonuclease 4 (Escherichia coli (strain K12)) (UniProt P0A6C1); test: Counterscreen for APE1 Inhibitors: qHTS Validation Assay for Inhibitors of Endonuclease IV (AID 1708)
Method in brief: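 Enzymatic AP-site incision assay using a double-stranded THF substrate labelled with TAMRA and BHQ-2; released fluorescence signals activity. Enzyme 2 nM, substrate 50 nM, 15 min compound preincubation.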

[7] = qHTS for differential inhibitors of proliferation of Plasmodium falciparum line 7G8 (AID 1815);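 further: parasite growth measured after three days of incubation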; further: potency means the concentration at half of the fitted maximal effect
[8] = qHTS for differential inhibitors of proliferation of Plasmodium falciparum line GB4 (AID 1816); conditions: Potency: Plasmodium falciparum GB4 proliferation inhibition;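 further: parasite growth measured after 72 h incubation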; further: potency means the concentration at half of the fitted maximal effect
[9] = qHTS for differential inhibitors of proliferation of Plasmodium falciparum line 3D7 (AID 1876); further: potency means the concentration at half of the fitted maximal effect
[10] = qHTS for differential inhibitors of proliferation of Plasmodium falciparum line D10 (AID 1877);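 further: parasites grown with compound for 72 h before DNA staining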; further: potency means the concentration at half of the fitted maximal effect
[11] = measured here: cell count channel max response
[12] = measured here: lipid channel max response

SMILES | outcome [1] | outcome [2] | activity change, negative = inhibition ([3]; at 57.5 µM (top of the series)) | max response [3, 11] | max response [3, 12] | Potency [4] | outcome [5] | Potency [6] | Potency [7] | Potency [8] | Potency [9] | Potency [10] | activity change, negative = inhibition ([3]; at 25.7 µM (top of the series))
FC(F)(F)c1ccccc1-n1ccnc1 | inactive | inactive | 7.35% (inactive) | 11% | 25.3% | inactive | inactive | inactive | inactive | inactive | inactive | inactive | 
CC(=O)OC(C)C[N+](C)(C)C (stereo not given) |  | inactive | 7.3% (inactive) | 18.4% | 29.3% | inactive | inactive |  | inactive | inactive | inactive | inactive | 
Cc1cc(C)c(/C=C2\C(=O)Nc3ccccc32)[nH]1 |  | inactive |  |  |  | inactive | inactive | inactive |  |  | inactive | inactive | 
COc1cc(C(=O)OCCCN2CCCN(CCCOC(=O)c3cc(OC)c(OC)c(OC)c3)CC2)cc(OC)c1OC | inactive | inactive |  | 11.7% | 8.49% | inactive | inactive |  | 5.01 µM (active) | 6.31 µM (active) | 3.16 µM (active) | 10 µM (active) | -0.679% (inactive)
CCN(CC)CC(=O)Nc1c(C)cccc1C | inactive | inactive | 2.9% (inactive) | -1.17% and 18.4% | 2.13% and 21.4% | inactive | inactive |  | inactive |  | inactive | inactive | 0.593% (inactive)
CCn1nc(C(=O)O)c(=O)c2cc3c(cc21)OCO3 | inactive | inactive | 13.5% (inactive) | -2.39% and 18.6% | 0.268% and 42.8% | inactive | inactive |  |  |  |  |  | 1.1% (inactive)
NC(N)=NC(=O)Cc1c(Cl)cccc1Cl | inactive | inactive | 1.08% (inactive) | -10.4% and 9.91% | -13.2% and 12.7% | inactive | inactive |  | 3.98 µM (active) | 3.98 µM (active) | 2.82 µM (active) |  | -2.29% (inactive)
CN(C(=O)CCCOc1ccc2[nH]c(=O)ccc2c1)C1CCCCC1 | inactive | inactive |  |  |  | inactive | inactive | inactive | 7.08 µM (active) |  |  |  | 
O=C(CCNNC(=O)c1ccncc1)NCc1ccccc1 | inactive | inactive | 1.21% (inactive) | -2.07% and 1.8% | 0.496% and 1.66% | inactive | inactive |  |  |  |  |  | -0.0465% (inactive)
CN/C(=C\[N+](=O)[O-])NCCSCc1ccc(CN(C)C)o1 | inactive | inactive | 4.77% (inactive) and 9.42% (inactive) | 4.03% and -18.5% and 18.2% | 2.82% and -19.9% and 33.3% | inactive | inactive | inactive |  |  |  |  | -0.0815% (inactive)
Cc1nc2ccccn2c(=O)c1CCN1CCC(C(=O)c2ccc(F)cc2)CC1 | inactive | inactive | 16.1% (inactive) | 7.37% | 24.1% | inactive | inactive |  | 7.94 µM (active) | 11.2 µM (active) | 10 µM (active) |  | 
CCCCCN(CCCCC)C(=O)C(CCC(=O)O)NC(=O)c1ccc(Cl)c(Cl)c1 (stereo not given) |  | inactive | 2.8% (inactive) | -5.79% | -4.23% | inactive | inactive |  | inactive | inactive | inactive | inactive | 
Cc1ccc(S(=O)(=O)NC(=O)NN2CCCCCC2)cc1 | inactive | inactive | 9.8% (inactive) | 0.635% and 17.7% | 2.19% and 33.1% | inactive | inactive |  | inactive | inactive | inactive | inactive | 0.497% (inactive)
COc1ccc(CCN(C)CCCC(C#N)(c2cc(OC)c(OC)c(OC)c2)C(C)C)cc1OC (stereo not given) |  | inactive |  |  |  | inactive | inactive |  | 7.08 µM (active) | 6.31 µM (active) | 3.16 µM (active) |  | 
CCN(Cc1ccncc1)C(=O)C(CO)c1ccccc1 (stereo not given) |  | inactive |  |  |  | inactive | inactive |  | inactive | inactive | inactive | inactive | 
CC(C(=O)O)c1ccc(CC2CCCC2=O)cc1 (stereo not given) |  | inactive | -1.18% (inactive) | -27.7% | -27% | inactive | inactive |  | inactive | inactive | inactive | inactive | 
N[C@@H](COP(=O)(O)O)C(=O)O | inactive | inactive | 3.29% (inactive) and -0.662% (inactive) | 18.8% and -18.9% | 26.3% and -20.3% | inactive | inactive |  | inactive | inactive | inactive | inactive | 
CC(N=C(NC#N)Nc1ccncc1)C(C)(C)C (stereo not given) |  | inactive | 13.9% (inactive) and 0.102% (inactive) | 1.72% and -23.9% | 14.8% and -22.8% | inactive | inactive |  |  |  |  |  | 
CC(C)NCC(O)c1cc(O)cc(O)c1 (stereo not given) |  | inactive | 10.7% (inactive) and 0.0278% (inactive) | 8.74% and -21.1% | 23% and -23.1% |  | inactive | inactive | inactive | inactive | inactive | inactive | 
CCCCNC(=O)NS(=O)(=O)c1ccc(C)cc1 | inactive | inactive | 5.43% (inactive) and -0.0777% (inactive) | -2.87% and 13.1% and 19.7% | -2.83% and 21.8% and 21.4% | inactive | inactive |  |  | inactive | inactive | inactive | 0.284% (inactive)

— PubChem BioAssay (NCATS)
